# Test results taken from PubChem BioAssay.
# The source made the active and inactive calls.
# Experiments:
# [1] = tested on: PRMT1 (protein arginine N-methyltransferase 1); experiment: small molecules binding arginine methyltransferase PRMT1 – biochemical, small-molecule microarray, 635 nm fluorescence, primary screen (AID 1088); conditions: higher = more signal;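 also: binding of Prmt1 protein to compounds spotted on small-molecule microarray slides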
# [2] = growth effects on S. cerevisiae YJM789 – YJM789 clinical isolate, OD600, 24 h, basal, primary screen (AID 1089); conditions: higher = more signal, called active from +8 up or from −8 down;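 also: growth of clinical yeast isolate S. cerevisiae YJM 789 seeded 1000 cells per well; test concentration not given here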
# [3] = S. pombe growth modifiers, basal conditions – strain 972, OD600, 24 h, no modulator, primary screen (AID 1090);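 also: basal condition with compound alone and no growth modifier present; test concentration not given here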; conditions: S. pombe 972 growth, higher = more signal, called active from +8 up or from −8 down
# [4] = budding yeast growth modifiers under rapamycin – strain BY4716, OD600, 96 h, primary screen (AID 1091); also: test concentration not given here; conditions: S. cerevisiae BY4716 + rapamycin, higher = more signal, called active from +8 up or from −8 down
# [5] = biological target: Torsin-1A-interacting protein 2 (Homo sapiens) (UniProt Q8NFQ8); experiment: small molecules binding lysate-expressed LULL1 – cell lysate, human LULL1 lysate, 635/667 nm fluorescence, primary screen (AID 1092); conditions: small-molecule microarray, hLULL1 lysate binding, 635 nm fluorescence; higher = more signal;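 also: probe is lysate of COS7 cells overexpressing human LULL1; score merges per-feature 667 nm fluorescence with signal-to-noise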
# Sequence of Torsin-1A-interacting protein 2 (Homo sapiens) (Q8NFQ8 whole entry, looked up): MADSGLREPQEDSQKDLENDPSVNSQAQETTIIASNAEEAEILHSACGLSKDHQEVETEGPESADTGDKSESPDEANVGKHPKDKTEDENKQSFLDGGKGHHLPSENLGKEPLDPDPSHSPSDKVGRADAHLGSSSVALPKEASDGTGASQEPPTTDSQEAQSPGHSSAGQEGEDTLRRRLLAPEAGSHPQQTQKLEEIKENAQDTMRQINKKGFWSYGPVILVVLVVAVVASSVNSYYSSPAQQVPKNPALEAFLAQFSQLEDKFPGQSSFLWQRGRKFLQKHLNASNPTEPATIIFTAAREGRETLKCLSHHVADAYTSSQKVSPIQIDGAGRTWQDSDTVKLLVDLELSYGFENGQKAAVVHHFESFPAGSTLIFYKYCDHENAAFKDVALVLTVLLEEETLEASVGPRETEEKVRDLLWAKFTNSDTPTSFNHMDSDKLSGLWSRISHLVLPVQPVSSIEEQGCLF
# [6] = optical density change of DRC41 E. coli – strain DRC41, OD650, 24 h, E. coli filamentation project, primary screen (AID 1093);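 also: MC1000 strain lacking acrAB efflux and sulA so SOS filamentation is blocked; test concentration not given here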; conditions: E. coli DRC41 growth, higher = more signal, called active from +8 up or from −8 down
# [7] = probe aLefty2 binding to arrayed compounds – biochemical, biotinylated probe, 635/667 nm fluorescence, primary screen (AID 1094); conditions: small-molecule microarray, higher = more signal;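 also: score merges spot fluorescence near 667 nm with spot signal-to-noise ratio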
# [8] = tested on: Noggin (protein binding on small-molecule microarray); experiment: small molecules binding Noggin protein – biochemical, 635/667 nm fluorescence, primary screen (AID 1095); conditions: 635 nm fluorescence, higher = more signal;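 also: score merges 667 nm feature fluorescence with signal to noise over triplicate slides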
# [9] = biological target: Neurogenic locus notch homolog protein 3 (Homo sapiens) (UniProt Q9UM47); experiment: small molecules binding NOTCH3 protein – biochemical, 635/667 nm fluorescence, primary screen (AID 1096); conditions: small-molecule microarray, 635 nm fluorescence, higher = more signal
# Sequence of Neurogenic locus notch homolog protein 3 (Homo sapiens) (Q9UM47 whole entry, looked up): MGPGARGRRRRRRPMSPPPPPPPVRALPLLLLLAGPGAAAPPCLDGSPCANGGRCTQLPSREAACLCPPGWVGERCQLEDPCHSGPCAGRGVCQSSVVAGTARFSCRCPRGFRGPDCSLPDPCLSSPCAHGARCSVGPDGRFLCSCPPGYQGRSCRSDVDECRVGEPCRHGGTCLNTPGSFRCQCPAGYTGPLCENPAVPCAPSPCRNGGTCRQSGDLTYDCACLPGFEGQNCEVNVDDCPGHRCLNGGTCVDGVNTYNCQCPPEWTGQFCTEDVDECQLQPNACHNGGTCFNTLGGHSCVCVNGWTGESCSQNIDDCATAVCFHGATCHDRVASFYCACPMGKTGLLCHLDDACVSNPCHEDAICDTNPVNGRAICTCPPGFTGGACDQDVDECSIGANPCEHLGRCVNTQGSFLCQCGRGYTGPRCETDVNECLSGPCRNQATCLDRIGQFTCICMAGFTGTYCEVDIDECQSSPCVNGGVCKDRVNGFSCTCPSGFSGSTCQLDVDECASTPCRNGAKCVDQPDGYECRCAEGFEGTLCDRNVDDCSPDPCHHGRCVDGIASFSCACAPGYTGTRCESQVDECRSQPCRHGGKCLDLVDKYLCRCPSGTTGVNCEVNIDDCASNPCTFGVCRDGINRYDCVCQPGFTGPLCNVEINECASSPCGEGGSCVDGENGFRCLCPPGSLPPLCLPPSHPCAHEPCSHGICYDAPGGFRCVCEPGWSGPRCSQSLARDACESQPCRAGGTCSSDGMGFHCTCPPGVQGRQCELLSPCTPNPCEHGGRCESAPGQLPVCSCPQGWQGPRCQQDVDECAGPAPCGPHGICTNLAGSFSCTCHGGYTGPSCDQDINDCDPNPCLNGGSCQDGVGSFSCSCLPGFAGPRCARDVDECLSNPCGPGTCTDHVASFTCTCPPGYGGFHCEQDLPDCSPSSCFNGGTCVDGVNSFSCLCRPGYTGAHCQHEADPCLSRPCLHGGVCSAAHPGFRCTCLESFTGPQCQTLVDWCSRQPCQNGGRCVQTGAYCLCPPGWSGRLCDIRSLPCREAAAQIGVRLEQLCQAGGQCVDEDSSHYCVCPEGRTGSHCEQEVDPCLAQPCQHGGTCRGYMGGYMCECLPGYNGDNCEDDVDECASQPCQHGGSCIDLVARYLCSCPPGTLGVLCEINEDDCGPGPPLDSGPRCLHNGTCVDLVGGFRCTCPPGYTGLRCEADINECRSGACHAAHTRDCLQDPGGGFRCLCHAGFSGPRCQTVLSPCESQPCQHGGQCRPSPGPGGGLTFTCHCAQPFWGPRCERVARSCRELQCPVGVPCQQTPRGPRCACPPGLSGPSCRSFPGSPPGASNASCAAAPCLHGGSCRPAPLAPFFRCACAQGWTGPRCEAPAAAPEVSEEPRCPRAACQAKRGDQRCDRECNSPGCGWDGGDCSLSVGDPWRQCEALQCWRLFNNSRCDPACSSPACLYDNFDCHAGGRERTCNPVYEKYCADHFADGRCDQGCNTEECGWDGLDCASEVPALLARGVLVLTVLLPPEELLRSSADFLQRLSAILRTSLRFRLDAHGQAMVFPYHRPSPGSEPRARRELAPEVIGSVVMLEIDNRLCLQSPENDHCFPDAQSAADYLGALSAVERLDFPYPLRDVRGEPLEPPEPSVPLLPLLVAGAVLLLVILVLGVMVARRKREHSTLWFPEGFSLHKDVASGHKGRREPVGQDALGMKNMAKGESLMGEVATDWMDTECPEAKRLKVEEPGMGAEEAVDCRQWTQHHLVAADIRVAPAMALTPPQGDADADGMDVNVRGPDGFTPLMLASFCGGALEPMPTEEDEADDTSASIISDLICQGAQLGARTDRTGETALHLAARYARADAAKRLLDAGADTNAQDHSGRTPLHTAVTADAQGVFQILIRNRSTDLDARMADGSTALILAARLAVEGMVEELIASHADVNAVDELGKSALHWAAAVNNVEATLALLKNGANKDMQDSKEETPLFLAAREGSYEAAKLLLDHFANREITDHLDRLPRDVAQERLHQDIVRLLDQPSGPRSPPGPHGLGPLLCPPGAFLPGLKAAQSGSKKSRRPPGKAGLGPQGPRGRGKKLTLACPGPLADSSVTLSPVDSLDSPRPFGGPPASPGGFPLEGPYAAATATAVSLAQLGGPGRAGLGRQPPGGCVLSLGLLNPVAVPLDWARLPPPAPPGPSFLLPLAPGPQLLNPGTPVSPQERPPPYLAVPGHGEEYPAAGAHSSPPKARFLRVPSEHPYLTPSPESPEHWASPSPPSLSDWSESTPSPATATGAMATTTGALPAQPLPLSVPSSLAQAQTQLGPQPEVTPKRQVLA
# [10] = probe aEGFR binding to arrayed compounds – biochemical, biotinylated probe, 635/667 nm fluorescence, primary screen (AID 1097); conditions: small-molecule microarray, higher = more signal;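 also: probe is a biotinylated anti-EGFR antibody binding compounds printed on slides; score combines fluorescence near 667 nm and signal to noise of each spot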
SMILES,composite z-score [1],z-score [2],z-score [3],z-score [4],composite z-score [5],z-score [6],composite z-score [7],composite z-score [8],composite z-score [9],composite z-score [10]
O=C1CCCC=C1C(O)CCCCBr (stereo not given),-0.25,-3.03 (inactive),-20.8 (active),-1.04 (inactive),1.7,0.518 (inactive),0.263,1.03,0.474,-0.0742
C[C@@H](c1ccccc1)N1C(=O)[C@H]2[C@H]3[C@H](O)[C@H](O)CC(=O)[C@H]3CC[C@H]2C1=O,0.157,-0.394 (inactive),-0.197 (inactive),0.134 (inactive),0.461,0.541 (inactive),-0.0483,0.482,0.521,-0.108
COC(=O)CC=C[C@@H](C)[C@@H](C=NO[C@@H](C)c1cn([C@H](CO)Cc2ccccc2)nn1)OC,1.05,-2.66 (inactive),-2.01 (inactive),-0.773 (inactive),0.579,-0.673 (inactive),-0.173,0.719,0.627,-0.114
CCc1cc2c(nc1CC)CCN(CCC(C)=NO[C@H](C)c1cn([C@H](CO)Cc3ccccc3)nn1)C2,1.05,-0.563 (inactive),-0.484 (inactive),-0.112 (inactive),0.461,-0.0004 (inactive),0.0336,0.336,-0.171,-0.142
COC(=O)CC=C[C@@H](C)[C@@H](C=NOCC[C@@H]1C=C[C@H](OC(C)=O)[C@@H](COC(C)=O)O1)NS(=O)(=O)c1ccc(C)cc1,0.477,0.787 (inactive),0.466 (inactive),-0.448 (inactive),-0.0098,0.545 (inactive),0.135,0.706,-0.213,0.0511
O=C1[C@H]2[C@H]3[C@H](O)[C@H](O)CC(=NOC[C@@H](O)COCc4ccco4)[C@H]3CC[C@H]2C(=O)N1Cc1ccccc1,0.411,-1.14 (inactive),-1.05 (inactive),-1.11 (inactive),-1.71,-0.518 (inactive),-0.148,0.594,-0.309,-0.0973
C#CCCCON=C1C[C@@H](O)[C@@H](O)[C@@H]2[C@@H]3C(=O)N(C(C)(C)C)C(=O)[C@@H]3CC[C@H]12,-0.872,-0.234 (inactive),-0.401 (inactive),-0.0894 (inactive),-0.0077,0.216 (inactive),0.599,-0.532,-0.326,0.113
CCCCC#C[C@@H]1C=C[C@H](Oc2ccc(C(=O)OC)cc2)[C@@H](COC(=O)OCC)O1,0.888,0.143 (inactive),-19.5 (active),-0.611 (inactive),0.508,0.197 (inactive),-0.115,0.198,0.531,-0.0051
CO[C@H]1COC(=O)CC=C[C@@H](C)[C@H](NS(=O)(=O)c2ccc(C)cc2)COC(=O)CCC[C@@H]1C,1.1,-0.419 (inactive),0.14 (inactive),-0.726 (inactive),-0.401,-0.0537 (inactive),-0.122,0.676,0.77,-0.067
O=C(NN=C1C[C@@H](O)[C@@H](O)[C@@H]2[C@@H]3C(=O)N(C[C@@H]4CCCO4)C(=O)[C@@H]3CC[C@@H]12)OCc1ccccc1,1.04,-1.74 (inactive),-0.199 (inactive),-0.655 (inactive),-0.0366,-0.202 (inactive),-0.27,0.907,0.208,-0.0947
CCOC(=O)NN=C1C[C@@H](O)[C@@H](O)[C@@H]2[C@@H]3C(=O)N(c4ccc(F)cc4F)C(=O)[C@@H]3CC[C@@H]12,-0.009,0.517 (inactive),0.733 (inactive),-0.0512 (inactive),0.0129,0.783 (inactive),-0.0347,0.139,0.578,-0.124
Cc1cc2c(nc1C)CCCCN2CC(C)ON=C[C@@H](C)[C@H](OCc1ccccc1)C(C)C (stereo not given in full),-0.766,-0.715 (inactive),-14.4 (active),0.365 (inactive),-1.02,0.162 (inactive),-0.204,-0.913,-1.01,-0.3
C[C@H]1CC[C@H]2C(=O)OC(CO)CN2[C@@H]1c1ccc(Br)cc1 (stereo not given in full),0.14,-0.276 (inactive),-0.315 (inactive),0.603 (inactive),-0.467,0.458 (inactive),-0.236,0.0982,-0.0249,-0.145
CC(C)=NO[C@H](C)c1cn([C@H](CO)Cc2ccccc2)nn1,0.325,-0.43 (inactive),-0.594 (inactive),0.245 (inactive),1.09,0.208 (inactive),-0.166,-0.0003,0.104,-0.0406
